The values that follow come from PubChem BioAssay (NCATS).

Molecules are shown by their SMILES. Records with an inconclusive call do not appear. Where a call stands in place of a potency, no number is given. A number with no mark means an inactive call. Active and inactive are the calls of the source. Calls follow the shape of the full dose curve.

The first assay can be described thus: Primary qHTS for Huh7 cytotoxicity: counterscreen for inhibitors of MERS-S pseudotyped particle cell entry (AID 1479147). To be noted: cell viability read-out; series mostly up to 57.1 µM. In general terms: Quantitative high-throughput screening tests each substance at several concentrations.
On to `N#CC(c1ccc(Cl)cc1)c1c(Cl)cc(-n2ncc(=O)[nH]c2=O)cc1Cl` (centres undefined), for which the result was inactive.
For `NC(N)=NCc1cccc(I)c1`, the result was inactive.
Still for that read-out and setting: the same measure for `CO[C@H]1[C@@H](O)[C@H](N)[C@@H](O[C@H]2O[C@H]([C@H](C)N)CC[C@H]2N)[C@H](O)[C@@H]1N(C)C(=O)CN`: “inactive”.
For the compound `O=C(O)/C=C/c1ccccc1`, the outcome was “inactive [at 114 µM]”.
Same read-out and setting: to `CC(=O)O[C@H]1Cc2ccccc2N(C(N)=O)c2ccccc21` belongs “inactive”; to `CC(C)COC(=O)OCN1C(=O)CN(CCN2CC(=O)N(COC(=O)OCC(C)C)C(=O)C2)CC1=O`, “inactive”; to `CN(C)CCC(c1ccc(Br)cc1)c1ccccn1` (centres undefined), “inactive”.
Regarding `COc1ccc(/C=C/C(=O)Nc2ccccc2C(=O)O)cc1OC`, the result was inactive.
With `CN(C)CCCN1c2ccccc2CCc2ccccc21`, the result was inactive.
With `CCC(=O)NCC[C@@H]1CCc2ccc3c(c21)CCO3`, the outcome was inactive.
With `CC1(C)CCC(CN2CCN(c3ccc(C(=O)NS(=O)(=O)c4ccc(NCC5CCOCC5)c([N+](=O)[O-])c4)c(Oc4cnc5[nH]ccc5c4)c3)CC2)=C(c2ccc(Cl)cc2)C1`, the outcome was inactive.
`O=[N+]([O-])c1c(Cl)cccc1-c1c[nH]cc1Cl`: the result was inactive.

A short description of a further assay: Primary qHTS for inhibitors of MERS-S pseudo-typed particle cell entry (AID 1479149). Also: nearly all actives have a fitted effect of over 60% in size. Also: potency is read from the fitted curve at half-maximal effect. To be noted: MERS-S pseudotyped particle entry, luciferase; series mostly up to 57.1 µM.
As to `O=C1CCCC(=O)C1C(=O)c1ccc(C(F)(F)F)cc1[N+](=O)[O-]`, the Potency result is “inactive”.
Still for that read-out and setting: to `Cc1ccc(NC(=O)C2(c3ccc4c(c3)OC(F)(F)O4)CC2)nc1-c1cccc(C(=O)O)c1` belongs “inactive”; to `O=C1c2c(O)cccc2[C@@H]([C@@H]2O[C@H](CO)[C@@H](O)[C@H](O)[C@H]2O)c2cc(CO)cc(O)c21`, “inactive”.
For `Cc1c(-c2ccc(O)cc2)n(Cc2ccc(OCCN3CCCCCC3)cc2)c2ccc(O)cc12`, the Potency is 10 µM (active).
The same measure, in the same setting: to `N[C@@H](CC(=O)N1CCn2c(nnc2C(F)(F)F)C1)Cc1cc(F)c(F)cc1F` belongs “inactive”; to `CCCNS(=O)(=O)Nc1ncnc(OCCOc2ncc(Br)cn2)c1-c1ccc(Br)cc1`, “inactive”.
Same read-out and setting: the same measure for `Cc1ccccc1O`: “inactive”; for `COc1ccc(-n2nc(C(N)=O)c3c2C(=O)N(c2ccc(N4CCCCC4=O)cc2)CC3)cc1`: “inactive”.
Regarding `CC(O)[C@H]1CC[C@H]2[C@@H]3CC[C@@H]4C[C@@H](O)CC[C@]4(C)[C@H]3CC[C@]12C` (some centres undefined), the Potency entry was “inactive”.
Same read-out and setting: to `CC(C)C(=O)Oc1ccc(CO)cc1[C@H](CCN(C(C)C)C(C)C)c1ccccc1` belongs 14.1 µM (active).
On the same count and under the same terms, the same measure for `C[C@H]1COc2c(N3CCN(C)CC3)c(F)cc3c(=O)c(C(=O)O)cn1c23`: “inactive”; for `C[N+]1(CCCCC[N+]2(C)CCCC2)CCCC1`: “inactive”.
Regarding `O=C(O)c1nc(=O)[nH]c(=O)[nH]1`, the outcome was “inactive [at 0.573 µM]”.
Regarding `CCc1cc2c(cc1N1CCC(N3CCOCC3)CC1)C(C)(C)c1[nH]c3cc(C#N)ccc3c1C2=O`, the Potency entry is “inactive”.
`NC(N)=NCc1cccc(I)c1`: the Potency entry is “inactive”.
As to `CO[C@H]1[C@@H](O)[C@H](N)[C@@H](O[C@H]2O[C@H]([C@H](C)N)CC[C@H]2N)[C@H](O)[C@@H]1N(C)C(=O)CN`, the Potency result is “inactive”.
Regarding `O=C(O)/C=C/c1ccccc1`, the Potency entry was “inactive”.
With `CC(=O)O[C@H]1Cc2ccccc2N(C(N)=O)c2ccccc21`, the Potency entry is “inactive”.
Same read-out and setting: to `CC(C)COC(=O)OCN1C(=O)CN(CCN2CC(=O)N(COC(=O)OCC(C)C)C(=O)C2)CC1=O` belongs “inactive”.
The same measure, in the same setting: the same measure for `CN(C)CCC(c1ccc(Br)cc1)c1ccccn1` (centres undefined): “inactive”; for `COc1ccc(/C=C/C(=O)Nc2ccccc2C(=O)O)cc1OC`: “inactive”; for `CCC(=O)NCC[C@@H]1CCc2ccc3c(c21)CCO3`: “inactive”.
Still for that read-out and setting: to `CC1(C)CCC(CN2CCN(c3ccc(C(=O)NS(=O)(=O)c4ccc(NCC5CCOCC5)c([N+](=O)[O-])c4)c(Oc4cnc5[nH]ccc5c4)c3)CC2)=C(c2ccc(Cl)cc2)C1` belongs “inactive”.

A further assay can be described thus: Primary qHTS for Vero E6 cytotoxicity: counterscreen for inhibitors of SARS-S pseudo-typed particle cell entry (AID 1479150). To be noted: cell viability; series mostly up to 57.1 µM.
Consider `CC(=O)[C@H]1CC[C@H]2[C@@H]3CCC4=CC(=O)CC[C@]4(C)[C@H]3CC[C@]12C`, for which the compound was called inactive.
As to `O=C1CCCC(=O)C1C(=O)c1ccc(C(F)(F)F)cc1[N+](=O)[O-]`, the outcome was inactive.
For the compound `Cc1ccc(NC(=O)C2(c3ccc4c(c3)OC(F)(F)O4)CC2)nc1-c1cccc(C(=O)O)c1`, the compound was called inactive.
Same read-out and setting: to `O=C1c2c(O)cccc2[C@@H]([C@@H]2O[C@H](CO)[C@@H](O)[C@H](O)[C@H]2O)c2cc(CO)cc(O)c21` belongs “inactive”; to `Cc1c(-c2ccc(O)cc2)n(Cc2ccc(OCCN3CCCCCC3)cc2)c2ccc(O)cc12`, “inactive”; to `N[C@@H](CC(=O)N1CCn2c(nnc2C(F)(F)F)C1)Cc1cc(F)c(F)cc1F`, “inactive”.
Same read-out and setting: the same measure for `CCCNS(=O)(=O)Nc1ncnc(OCCOc2ncc(Br)cn2)c1-c1ccc(Br)cc1`: “inactive”; for `Cc1ccccc1O`: “inactive”.
Still for that read-out and setting: to `COc1ccc(-n2nc(C(N)=O)c3c2C(=O)N(c2ccc(N4CCCCC4=O)cc2)CC3)cc1` belongs “inactive”; to `CC(O)[C@H]1CC[C@H]2[C@@H]3CC[C@@H]4C[C@@H](O)CC[C@]4(C)[C@H]3CC[C@]12C` (some centres undefined), “inactive [at 114 µM]”; to `CC(C)C(=O)Oc1ccc(CO)cc1[C@H](CCN(C(C)C)C(C)C)c1ccccc1`, “inactive”.
In the case of `C[C@H]1COc2c(N3CCN(C)CC3)c(F)cc3c(=O)c(C(=O)O)cn1c23`, the call was inactive.
Take `COc1ccc(CCN(C)CCCC(C#N)(c2ccc(OC)c(OC)c2)C(C)C)cc1OC` (centres undefined): the outcome was inactive.
The same measure, in the same setting: to `CN(C/C=C/c1ccccc1)Cc1cccc2ccccc12` belongs “inactive”.
The same measure, in the same setting: the same measure for `C[N+]1(CCCCC[N+]2(C)CCCC2)CCCC1`: “inactive”.
Take `O=C(O)c1nc(=O)[nH]c(=O)[nH]1`: the activity change, negative = cytotoxicity is 2.99% [at 0.573 µM].
For `CCc1cc2c(cc1N1CCC(N3CCOCC3)CC1)C(C)(C)c1[nH]c3cc(C#N)ccc3c1C2=O`, the compound was called inactive.
Turning to `N#CC(c1ccc(Cl)cc1)c1c(Cl)cc(-n2ncc(=O)[nH]c2=O)cc1Cl` (centres undefined), the call was inactive.
The same measure, in the same setting: the same measure for `NC(N)=NCc1cccc(I)c1`: “inactive”.
Take `CO[C@H]1[C@@H](O)[C@H](N)[C@@H](O[C@H]2O[C@H]([C@H](C)N)CC[C@H]2N)[C@H](O)[C@@H]1N(C)C(=O)CN`: the compound was classed as inactive.
As for `O=C(O)/C=C/c1ccccc1`, the outcome is “inactive [at 114 µM]”.
In the case of `CC(=O)O[C@H]1Cc2ccccc2N(C(N)=O)c2ccccc21`, the compound was called inactive.
Still for that read-out and setting: to `CC(C)COC(=O)OCN1C(=O)CN(CCN2CC(=O)N(COC(=O)OCC(C)C)C(=O)C2)CC1=O` belongs “inactive”; to `CN(C)CCC(c1ccc(Br)cc1)c1ccccn1` (centres undefined), “inactive”; to `COc1ccc(/C=C/C(=O)Nc2ccccc2C(=O)O)cc1OC`, “inactive”.
On the same count and under the same terms, to `CN(C)CCCN1c2ccccc2CCc2ccccc21` belongs “inactive”; to `CCC(=O)NCC[C@@H]1CCc2ccc3c(c21)CCO3`, “inactive”; to `CC1(C)CCC(CN2CCN(c3ccc(C(=O)NS(=O)(=O)c4ccc(NCC5CCOCC5)c([N+](=O)[O-])c4)c(Oc4cnc5[nH]ccc5c4)c3)CC2)=C(c2ccc(Cl)cc2)C1`, “inactive”.
Same read-out and setting: the same measure for `O=[N+]([O-])c1c(Cl)cccc1-c1c[nH]cc1Cl`: “inactive”.
